VDR inh – blocks the human vitamin D receptor; Potency, µM, usual class: inhibitors; hit rate 0.93% among 400,000; P11473; VDR-SRC2-3 peptide fluorescence polarization, 2 h
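Fluorescence polarization assay measuring small-molecule disruption of VDR binding to the coregulator peptide SRC2-3. Compounds were pin-transferred (23 nl) into the reagent mix and incubated 2 h at room temperature before reading.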
PLK1 PBD block – inhibitors of human PLK1 polo-box domain binding | P53350 | Plk1 PBD binding of FITC phosphopeptide, fluorescence polarization | Potency, µM, hits mostly inhibitors | hit rate 2.8% among 360,000 | AID 720504; also: series mostly up to about 57 µM; nearly all actives have a fitted effect of over 65% in size
GALK inhibitor – blocks human galactokinase activity | P51570 | Potency, µM (titrated, usually from 57.5 µM), most hits filed as inhibitors | Purified GALK, Kinase-Glo residual ATP luminescence | hit rate 0.007% among 270,000
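5 nM enzyme, 35 uM ATP, 100 uM galactose, 20 mM HEPES pH8.0, 5 mM MgCl2; 1 h RT; residual ATP by Kinase-Glo Plus luminescence, qHTS format.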
USP1 inh – USP1/UAF1 (human) deubiquitinase inhibition; recombinant USP1/UAF1, Ub-Rhodamine cleavage fluorescence; O94782; Potency, µM (series often up to 57.1 µM), actives largely listed as inhibitors; hit rate 0.23% among 390,000; AID 743255; also: nearly all actives have a fitted effect of over 60% in size
Target sequence (O94782 whole entry, looked up): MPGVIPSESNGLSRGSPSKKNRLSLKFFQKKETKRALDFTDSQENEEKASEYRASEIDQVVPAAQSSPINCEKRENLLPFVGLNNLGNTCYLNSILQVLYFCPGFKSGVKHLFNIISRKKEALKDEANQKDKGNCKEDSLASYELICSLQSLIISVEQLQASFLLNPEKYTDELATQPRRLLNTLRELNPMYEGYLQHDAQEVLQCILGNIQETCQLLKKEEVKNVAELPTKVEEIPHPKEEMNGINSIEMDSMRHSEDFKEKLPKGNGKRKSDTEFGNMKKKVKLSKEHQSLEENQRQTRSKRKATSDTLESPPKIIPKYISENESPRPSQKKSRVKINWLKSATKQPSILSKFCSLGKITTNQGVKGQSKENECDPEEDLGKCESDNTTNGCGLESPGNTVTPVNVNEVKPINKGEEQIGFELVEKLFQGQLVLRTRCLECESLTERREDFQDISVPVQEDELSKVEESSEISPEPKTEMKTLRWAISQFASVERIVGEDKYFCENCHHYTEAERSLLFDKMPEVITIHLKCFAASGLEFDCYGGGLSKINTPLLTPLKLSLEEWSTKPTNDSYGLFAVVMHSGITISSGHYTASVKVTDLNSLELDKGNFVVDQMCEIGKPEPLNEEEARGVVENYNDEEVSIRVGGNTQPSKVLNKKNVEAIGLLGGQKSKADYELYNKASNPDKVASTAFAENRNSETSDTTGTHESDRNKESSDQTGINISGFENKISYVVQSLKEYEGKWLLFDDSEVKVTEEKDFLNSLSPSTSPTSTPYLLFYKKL
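1 nM enzyme complex + cpd, 15 min RT; start with Ub-Rho 150nM final; kinetic fluorescence ex 480/em 540, 6 reads q60 s. Buffer 50mM HEPES pH 7.8, 0.5mM EDTA, 0.1 mg/ml BSA, 1mM TCEP, 0.01% Tween-20.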
USP2a block – USP2a (human) protease inhibition; O75604; USP2 core, Ub-CHOP2 coupled fluorogenic reporter, 485/531; Potency, µM (top dose mostly 38.3 µM), actives largely listed as inhibitors; hit rate 0.01% among 330,000; AID 463254
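USP2 core (10nM final) preincubated 30min RT with compound in 20mM Tris-HCl pH 8.0, 2mM CaCl2, 2mM beta-mercaptoethanol, 0.05% CHAPS; 25nM Ub-CHOP2 plus 25nM reporter substrate added, fluorescence (Ex485/Em531) read after 60min.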
FBPA coupling cs – counter-screen for Giardia aldolase inhibitors: coupling enzyme system; coupling enzyme system counterscreen, AmpLite Red fluorescence; activity change, negative = inhibition, % at 58.2 µM, hits read low; hit rate 0.67% among 290,000; AID 2472; in the data active = activity change below about -30%
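Final compound at 57.5 uM, incubated 10 min at RT with coupling enzyme reagent (glyceraldehyde-3-phosphate), then 20 min with substrate and AmpLite Red detection. Fluorescence read at 525/598 nm; tests interference with the coupling assay, not aldolase inhibition.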
Numbers stand for hits; ! = repeats disagree. The list is not random: actives were taken first. Their share in the collection is about 3.2%. Unless noted, calls follow the shape of the dose curve; as a rule, active = well fitted curve in the direction sought with a large enough effect; inconclusive = small, poorly fitted or top-dose-only effect, or another doubt; inactive = no such curve, though single readings can be large; an effect the other way counts as inactive or inconclusive.

Results for CCC(C)c1ccccc1OCCCN(C)Cc1ccccc1 (centres undefined) ?
VDR inh: inactive; PLK1 PBD block: inactive; GALK inhibitor: inactive; USP1 inh: inactive; USP2a block: inactive; FBPA coupling cs: inactive

What do the screens show for `COC(=O)/C=C/C(C)=C/C=C/C(C)=C/C=C/C=C(C)/C=C/C=C(C)/C=C/C(=O)O`?
VDR inh: 89.1µM; FBPA coupling cs: inactive

What do the screens show for `Fc1ccc(COc2ccccc2C(=S)N2CCCC2)cc1`?
VDR inh: 50.1µM; PLK1 PBD block: 4.23µM; GALK inhibitor: inactive; USP1 inh: inactive; USP2a block: inactive; FBPA coupling cs: inactive

How did COc1ccc(C[C@H]2CN3C(=NC[C@@H]3Cc3ccc(O)cc3)N2C[C@H](C)NC(=O)CCC2CCCCC2)cc1 do in these assays?
VDR inh: inactive; PLK1 PBD block: inactive; GALK inhibitor: inactive; USP1 inh: inactive; USP2a block: inactive; FBPA coupling cs: inactive

Results for N#CCN1CCC(c2cc(-c3ccco3)n[nH]2)CC1 ?
VDR inh: inactive; PLK1 PBD block: 30µM; GALK inhibitor: inactive; USP1 inh: inactive; USP2a block: inactive; FBPA coupling cs: inactive

How did COc1ccc(-c2cc3ccc(OCC(=O)NCC4CCC(C(=O)O)CC4)cc3oc2=O)cc1 (centres undefined) do in these assays?
VDR inh: inactive; PLK1 PBD block: inactive; USP1 inh: inactive; USP2a block: inactive; FBPA coupling cs: inactive

How did CCOC(=O)c1sc(-c2ccc(C)cc2)c(C#N)c1C do in these assays?
VDR inh: inactive; PLK1 PBD block: 24µM; GALK inhibitor: inactive; USP1 inh: inactive; USP2a block: inactive; FBPA coupling cs: inactive

What do the screens show for `Cc1ccc(C2=NN(CC(=O)NCCN(C)C)C(=O)CC2)cc1`?
VDR inh: inactive; PLK1 PBD block: inactive; USP1 inh: inactive; USP2a block: inactive; FBPA coupling cs: inactive

Results for COC(=O)c1c(Cl)c2n3ccccc3c(C)c(-c3ccccc3)c-2c1C(=O)OC ?
VDR inh: inactive; PLK1 PBD block: 24µM; GALK inhibitor: inactive; USP1 inh: inactive; USP2a block: inactive; FBPA coupling cs: inactive

Results for Cc1cc(C)nc(SCC(=O)NCc2ccco2)n1 ?
VDR inh: inactive; PLK1 PBD block: inactive; GALK inhibitor: inactive; USP1 inh: inactive; USP2a block: inactive; FBPA coupling cs: inactive

What do the screens show for `Cc1cc(C)c(C)c(OCCn2ccnc2)c1`?
VDR inh: inactive; PLK1 PBD block: inactive; GALK inhibitor: inactive; USP1 inh: inactive; USP2a block: inactive; FBPA coupling cs: inactive

How did CCOC(=O)C(=O)NNc1cccc(C)c1C do in these assays?
VDR inh: inactive; PLK1 PBD block: inactive; GALK inhibitor: inactive; USP1 inh: inactive; USP2a block: inactive; FBPA coupling cs: inactive

Results for CCNc1ccc(C(=O)O)cc1N ?
VDR inh: 79µM; PLK1 PBD block: inactive; USP1 inh: inactive; USP2a block: inactive; FBPA coupling cs: inactive

How did O=C(O)C1CCCCC1C(=O)NCc1ccc(Cl)c(Cl)c1 (centres undefined) do in these assays?
VDR inh: inactive; PLK1 PBD block: 30µM; GALK inhibitor: inactive; USP1 inh: inactive; USP2a block: inactive; FBPA coupling cs: inactive

How did Cc1ccccc1-n1ncc2c1CC(C)(C)CC2NC(=O)c1cn[nH]c1C (centres undefined) do in these assays?
VDR inh: inconclusive; PLK1 PBD block: 30µM; GALK inhibitor: inactive; USP1 inh: inactive; USP2a block: inactive

How did COc1ccc(C[C@@H]2CN3C(=NC[C@@H]3Cc3ccc(O)cc3)N2C[C@H](C)NC(=O)CCC2CCCCC2)cc1 do in these assays?
VDR inh: inactive; PLK1 PBD block: 27µM; GALK inhibitor: inactive; USP1 inh: inactive; USP2a block: inactive; FBPA coupling cs: inactive

How did Cc1oncc1C(=O)Nc1ccc2ccccc2c1 do in these assays?
VDR inh: inactive; PLK1 PBD block: inactive; GALK inhibitor: inactive; USP1 inh: inactive; USP2a block: inactive; FBPA coupling cs: inactive

How did Cc1ccccc1CN1C2=NCCCN2c2ccccc21 do in these assays?
VDR inh: inactive; PLK1 PBD block: inactive; GALK inhibitor: inactive; USP1 inh: inactive; USP2a block: inactive; FBPA coupling cs: inactive

What do the screens show for `CCCC(C)c1nnc(NC(=O)CS(=O)(=O)Cc2ccccc2)s1` (centres undefined)?
VDR inh: inconclusive; PLK1 PBD block: 14µM; GALK inhibitor: inactive; USP1 inh: inactive; USP2a block: inactive

How did COc1ccc(OC)c(S(=O)(=O)Nc2ccc(-c3ccc4nncn4n3)cc2)c1 do in these assays?
VDR inh: inactive; PLK1 PBD block: 26.7µM; USP1 inh: inactive; USP2a block: inactive

How did COc1ccc(Cc2nc3ccc(C(=O)N4CCCC4)cc3o2)cc1 do in these assays?
VDR inh: inactive; PLK1 PBD block: inactive; GALK inhibitor: inactive; USP1 inh: inactive; USP2a block: inactive

What do the screens show for `CC1SCC(=O)N(CC(=O)Nc2ccc3c(c2)OCCO3)C1=O` (centres undefined)?
VDR inh: inactive; PLK1 PBD block: inactive; GALK inhibitor: inactive; USP1 inh: inactive; USP2a block: inactive; FBPA coupling cs: inactive

What do the screens show for `CCn1c(O)c(C=Nc2ccccc2)oc1=S`?
VDR inh: inactive; PLK1 PBD block: 27µM; GALK inhibitor: inactive; USP1 inh: inactive; USP2a block: inactive; FBPA coupling cs: inactive

How did Nc1cccc2cc(S(=O)(=O)O)ccc12 do in these assays?
VDR inh: inactive; PLK1 PBD block: inconclusive; USP1 inh: 7.08µM

Results for COc1ccc(C2=C/C(=C\c3ccc(OC(C)=O)cc3)C(=O)O2)cc1 ?
VDR inh: inactive; PLK1 PBD block: inactive; GALK inhibitor: inactive; USP1 inh: inactive; USP2a block: inactive; FBPA coupling cs: inactive

How did Cc1noc(NS(=O)(=O)c2ccc(NC(=O)C(Cl)(Cl)Cl)cc2)c1C do in these assays?
VDR inh: inactive; PLK1 PBD block: inactive; GALK inhibitor: inactive; USP1 inh: inactive; USP2a block: inactive; FBPA coupling cs: inactive

What do the screens show for `CC(C)Cc1nnc(NC(=O)CS(=O)(=O)Cc2ccccc2)s1`?
VDR inh: inactive; PLK1 PBD block: 24µM; GALK inhibitor: inactive; USP1 inh: inactive; USP2a block: inactive; FBPA coupling cs: inactive

How did O=C1CN(C(=O)COc2ccc(F)cc2Br)c2ccccc2N1 do in these assays?
VDR inh: inactive; PLK1 PBD block: inactive; GALK inhibitor: inactive; USP1 inh: inactive; USP2a block: inactive; FBPA coupling cs: inactive

What do the screens show for `CCCC(=O)c1ccc(N2CCC(C)CC2)c(F)c1`?
VDR inh: inactive; PLK1 PBD block: 23.8µM; USP1 inh: inactive; USP2a block: inactive; FBPA coupling cs: inactive

Results for Cc1ccc(NC(=O)Cn2cnc3ccccc32)cc1C ?
VDR inh: inconclusive; PLK1 PBD block: 13µM; GALK inhibitor: inactive; USP1 inh: inactive; USP2a block: inactive; FBPA coupling cs: inactive

What do the screens show for `NS(=O)(=O)c1ccc(NC(=S)N2CCC(Cc3ccccc3)CC2)cc1`?
VDR inh: inconclusive; PLK1 PBD block: 13µM; GALK inhibitor: inactive; USP1 inh: inactive; USP2a block: inactive; FBPA coupling cs: inactive

How did Cc1ccccc1-c1nc(NC2CCNCC2)c2ccccc2n1 do in these assays?
VDR inh: inactive; FBPA coupling cs: inactive

Assay outcomes (PubChem BioAssay)
